The text below walks through data of PubChem BioAssay.

Activity calls are given as the source filed them.

One assay has as its target Albumin (Bos taurus) (UniProt P02769). Description: bovine serum albumin binders on microarray, profiling panel, artefact control for SMM control protein annotation, biochemical, small-molecule microarray, Alexa647 label, 635/667 nm fluorescence (AID 1118).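 Also: score merges 667 nm emission intensity and signal-to-noise per printed compound spot.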 The note with it: BSA-A647 binding, fluorescence 635 nm, higher = more signal.
A short description of assay [1]: small-molecule microarray binders of probe aXIP, primary screen, biochemical, NeuroSMM set, 635/667 nm fluorescence (AID 1119).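 Also: probe is the protein aXip251-270 applied at 1 µg/mL to compound-printed slides; binding of probe to printed compounds measured as 667 nm fluorescence plus signal to noise.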 Conditions: higher = more signal, called active from +8 up or from −8 down.
Assay [2] in a line: small-molecule binders of probe aNOTCH3, primary screen, biochemical, small-molecule microarray, 635/667 nm fluorescence (AID 1120).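 Also: probe is a biotin-tagged antibody raised against NOTCH3 rather than NOTCH3 protein; score merges spot fluorescence near 667 nm with spot signal to noise.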 Conditions: higher = more signal.
A short description of assay [3]: small-molecule binders of probe aNOTCH2, primary screen, biochemical, small-molecule microarray, 635/667 nm fluorescence (AID 1121).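 Also: score merges feature fluorescence read at 667 nm with its signal to noise.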 The note with it: higher = more signal.
Assay [4] deals with Carbonic anhydrase 2 (Homo sapiens) (UniProt P00918). Description: CAII small-molecule binders, profiling panel, biochemical, small-molecule microarray, Alexa647-labelled CAII (AID 1122). Conditions: CAII-A647 binding fluorescence, higher = more signal.
Assay [5] in a line: COS7 lysate on small-molecule microarray, probe aHis, 635 nm (AID 1123).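 Also: z-score combines 667nm fluorescence intensity with signal-to-noise per printed compound spot.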 The note with it: COS7 cell lysate, fluorescence, higher = more signal.
The nature of assay [6]: compound binding in COS7 lysate, probe aLAP1, primary screen, cell lysate, small-molecule microarray (AID 1124).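 Also: lysate comes from COS7 cells expressing LAP1 and is applied at 0.3 µg/mL; score merges spot fluorescence near 667 nm with signal-to-noise over triplicate slides.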 Conditions: probe aLAP1, fluorescence, higher = more signal.
Another assay relates to Sam68 (KHDRBS1). Description: Sam68 small-molecule binders, primary screen, biochemical, small-molecule microarray, 635 nm fluorescence (AID 1125).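 Also: score merges 667 nm channel intensity with signal to noise over triplicate slides.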 The note with it: small-molecule microarray binding, higher = more signal.
In assay [7] the test system is Chordin-like protein 2 (CHRDL2). The assay can be described thus: CHRDL2 small-molecule binders, primary screen, biochemical, small-molecule microarray, 635 nm fluorescence (AID 1126).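 Also: printed compound slides probed with Chrdl2 protein at 4 µg/mL for 1 h at 4 C; score merges 667 nm emission intensity with signal to noise over three replicate slides.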 The note with it: small-molecule microarray binding, fluorescence 635 nm; higher = more signal.
Assay [8] has as its target Concanavalin-A (Canavalia ensiformis) (UniProt P02866). The assay can be described thus: ConA small-molecule binders, primary screen, artefact control for SMM control protein annotation, biochemical, small-molecule microarray, Alexa647 label, 635 nm (AID 1127).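 Also: z combines 667 nm emission intensity with signal-to-noise across three replicate slides.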 The note with it: ConA-A647 binding fluorescence, higher = more signal.
Assay [9] is described as follows: anti-His antibody binders, primary screen, artefact control for SMM control protein annotation, biochemical, small-molecule microarray, 635 nm fluorescence (AID 1128).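 Also: score merges feature fluorescence with signal-to-noise for each printed compound spot.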 Conditions: anti-His Alexa647 antibody binding, higher = more signal.
Assay [10] has as its system Human papillomavirus type 1a E7 protein (residues 1-88). The assay can be described thus: HPV1a E7 small-molecule binders, primary screen, biochemical, small-molecule microarray, residues 1-88, 635 nm (AID 1129). The note with it: small-molecule microarray binding, fluorescence 635 nm; higher = more signal.
The target of assay [11] is Focal adhesion kinase 1 (Homo sapiens) (UniProt Q05397). The assay can be described thus: small-molecule microarray binders of FAK, primary screen, biochemical, 635/667 nm fluorescence, BSA, DTT (AID 1130).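 Also: composite of spot emission at 667 nm and signal to noise over triplicate slides.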 Conditions: PTK2 binding, 635 nm fluorescence, higher = more signal.
Sequence of Focal adhesion kinase 1 (Homo sapiens) (Q05397 whole entry, looked up): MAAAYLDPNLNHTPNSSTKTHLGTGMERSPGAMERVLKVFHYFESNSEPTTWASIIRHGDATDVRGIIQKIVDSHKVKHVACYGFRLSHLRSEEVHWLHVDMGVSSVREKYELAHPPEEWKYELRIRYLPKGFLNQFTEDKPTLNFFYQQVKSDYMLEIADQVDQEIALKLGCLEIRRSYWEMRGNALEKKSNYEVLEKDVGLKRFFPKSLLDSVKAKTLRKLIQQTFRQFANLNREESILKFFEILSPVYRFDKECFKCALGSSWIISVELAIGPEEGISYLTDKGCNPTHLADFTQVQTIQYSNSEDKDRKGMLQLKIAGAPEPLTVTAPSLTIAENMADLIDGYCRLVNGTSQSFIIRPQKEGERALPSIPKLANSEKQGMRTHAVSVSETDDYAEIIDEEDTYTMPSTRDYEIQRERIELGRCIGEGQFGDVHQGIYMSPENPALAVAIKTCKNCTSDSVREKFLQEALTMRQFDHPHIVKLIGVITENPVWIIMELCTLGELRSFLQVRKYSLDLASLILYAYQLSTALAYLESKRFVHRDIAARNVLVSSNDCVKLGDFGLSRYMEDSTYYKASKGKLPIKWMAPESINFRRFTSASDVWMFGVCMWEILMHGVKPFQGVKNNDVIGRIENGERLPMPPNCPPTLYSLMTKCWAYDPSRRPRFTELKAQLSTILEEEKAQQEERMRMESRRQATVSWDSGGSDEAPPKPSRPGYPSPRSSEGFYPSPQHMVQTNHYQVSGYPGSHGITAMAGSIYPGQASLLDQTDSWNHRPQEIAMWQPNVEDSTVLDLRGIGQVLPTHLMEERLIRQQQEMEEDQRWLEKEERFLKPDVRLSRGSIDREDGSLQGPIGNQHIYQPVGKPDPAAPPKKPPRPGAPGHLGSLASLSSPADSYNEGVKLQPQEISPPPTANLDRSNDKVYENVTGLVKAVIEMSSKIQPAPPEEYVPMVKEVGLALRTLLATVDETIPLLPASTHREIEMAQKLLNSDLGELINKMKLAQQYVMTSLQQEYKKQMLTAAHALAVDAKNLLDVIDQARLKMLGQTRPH
Assay [12] concerns Fibrinogen (Alexa647-labelled). Description: fibrinogen binders on compound microarrays, profiling panel, artefact control for SMM control-protein annotation, biochemical, small-molecule microarray, 635/667 nm fluorescence (AID 1131).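 Also: z-score merges 667 nm fluorescence with per-spot signal-to-noise over triplicate slides.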 Conditions: fibrinogen-A647 binding fluorescence, higher = more signal.
For assay [13], the target named is Follistatin (Homo sapiens) (UniProt P19883). Description: follistatin binders on small-molecule microarrays, primary screen, biochemical, small-molecule microarray, 635/667 nm fluorescence (AID 1132). The note with it: FST binding, 635 nm fluorescence, higher = more signal.
Sequence of Follistatin (Homo sapiens) (P19883 whole entry, looked up): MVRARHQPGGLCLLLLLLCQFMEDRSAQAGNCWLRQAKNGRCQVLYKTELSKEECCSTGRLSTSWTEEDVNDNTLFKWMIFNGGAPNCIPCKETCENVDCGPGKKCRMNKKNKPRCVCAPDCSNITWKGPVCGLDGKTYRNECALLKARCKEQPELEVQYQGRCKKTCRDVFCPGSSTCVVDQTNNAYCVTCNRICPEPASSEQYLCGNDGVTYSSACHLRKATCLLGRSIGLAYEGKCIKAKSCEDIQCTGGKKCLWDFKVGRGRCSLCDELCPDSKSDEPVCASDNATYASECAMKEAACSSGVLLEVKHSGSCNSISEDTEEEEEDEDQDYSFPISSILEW
Assay [14] addresses Fibroblast growth factor 2 (Homo sapiens) (UniProt P09038). The assay can be described thus: FGF2 binders on small-molecule microarrays, primary screen, biochemical, small-molecule microarray, 635/667 nm fluorescence (AID 1133). The note with it: small-molecule microarray binding, FGF2, fluorescence 635/667; higher = more signal.
Assay [15] in a line: mitochondrial membrane potential change in A549 cells, profiling panel, cell-based, JC-1 fluorescence, basal, 24 h, 100 nL (AID 1138).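 Also: A549 lung adenocarcinoma cells under basal conditions with no added stimulus; test concentration not given here.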 Conditions: higher = more signal.
A further assay relates to Lefty1. Description: Lefty1 binders on small-molecule microarrays, primary screen, biochemical, small-molecule microarray, 635/667 nm fluorescence (AID 1139). Conditions: small-molecule microarray binding, fluorescence 635/667; higher = more signal.
Assay [16] has as its system wheat germ agglutinin (Triticum aestivum), Alexa647-labelled. The assay can be described thus: wheat germ agglutinin binders on compound microarrays, profiling panel, artefact control for SMM control-protein annotation, biochemical, small-molecule microarray, 635/667 nm fluorescence (AID 1140).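 Also: score merges 667 nm feature emission with signal to noise over triplicate slides.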 The note with it: WGA-A647 binding, 635 nm fluorescence, higher = more signal.

Assay [17] concerns the target Luciferin 4-monooxygenase (Photinus pyralis) (UniProt P08659). Description: firefly luciferase enzyme inhibitors, primary screen, biochemical, luminescence, purified enzyme, 2006 set (AID 1141).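 Also: cell-free assay with purified firefly luciferase at 100 ng per well in PBS; test concentration not given here.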 The note with it: SteadyGlo luminescence, 30 min, higher = more signal, called active from +8 up or from −8 down.

Sequence of Luciferin 4-monooxygenase (Photinus pyralis) (P08659 whole entry, looked up): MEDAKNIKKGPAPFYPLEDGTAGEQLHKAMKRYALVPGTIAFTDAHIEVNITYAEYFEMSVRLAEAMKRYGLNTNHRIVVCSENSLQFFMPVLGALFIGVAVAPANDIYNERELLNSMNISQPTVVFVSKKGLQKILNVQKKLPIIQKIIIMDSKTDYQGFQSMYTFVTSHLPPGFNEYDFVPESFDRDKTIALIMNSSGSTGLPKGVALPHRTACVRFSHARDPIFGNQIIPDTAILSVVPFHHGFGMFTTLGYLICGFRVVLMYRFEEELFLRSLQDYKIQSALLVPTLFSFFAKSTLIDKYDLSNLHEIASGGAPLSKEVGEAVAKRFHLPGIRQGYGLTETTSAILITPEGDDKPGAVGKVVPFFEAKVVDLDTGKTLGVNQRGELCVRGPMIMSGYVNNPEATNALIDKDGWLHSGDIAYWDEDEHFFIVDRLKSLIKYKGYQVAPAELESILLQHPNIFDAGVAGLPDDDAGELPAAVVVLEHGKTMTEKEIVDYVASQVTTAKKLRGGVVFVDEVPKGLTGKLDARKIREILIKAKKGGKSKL
Sequence of Concanavalin-A (Canavalia ensiformis) (P02866 whole entry, looked up): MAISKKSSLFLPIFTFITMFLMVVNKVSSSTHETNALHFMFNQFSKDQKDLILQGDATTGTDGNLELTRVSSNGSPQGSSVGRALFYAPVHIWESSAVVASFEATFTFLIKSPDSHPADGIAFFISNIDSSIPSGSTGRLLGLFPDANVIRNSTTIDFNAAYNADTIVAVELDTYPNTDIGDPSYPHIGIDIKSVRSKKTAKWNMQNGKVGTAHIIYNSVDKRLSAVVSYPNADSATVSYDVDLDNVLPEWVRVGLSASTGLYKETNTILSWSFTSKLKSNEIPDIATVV
Sequence of Albumin (Bos taurus) (P02769 whole entry, looked up): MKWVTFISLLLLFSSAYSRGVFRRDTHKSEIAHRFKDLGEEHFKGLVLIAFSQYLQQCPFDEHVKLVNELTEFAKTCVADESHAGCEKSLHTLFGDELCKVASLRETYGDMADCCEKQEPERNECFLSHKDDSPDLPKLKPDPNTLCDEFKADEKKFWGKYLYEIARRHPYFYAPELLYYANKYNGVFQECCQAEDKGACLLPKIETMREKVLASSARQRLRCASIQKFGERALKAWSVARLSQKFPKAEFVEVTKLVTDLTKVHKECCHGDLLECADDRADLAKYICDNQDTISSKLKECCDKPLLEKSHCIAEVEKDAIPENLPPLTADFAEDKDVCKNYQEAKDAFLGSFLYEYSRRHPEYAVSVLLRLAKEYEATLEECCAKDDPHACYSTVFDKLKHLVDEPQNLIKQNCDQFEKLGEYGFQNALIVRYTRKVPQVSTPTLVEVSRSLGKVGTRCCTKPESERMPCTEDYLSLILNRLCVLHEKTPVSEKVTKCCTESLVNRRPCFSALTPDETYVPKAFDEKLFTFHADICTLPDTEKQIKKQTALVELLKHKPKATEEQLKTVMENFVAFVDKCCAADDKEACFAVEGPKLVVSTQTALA
Sequence of Fibroblast growth factor 2 (Homo sapiens) (P09038 whole entry, looked up): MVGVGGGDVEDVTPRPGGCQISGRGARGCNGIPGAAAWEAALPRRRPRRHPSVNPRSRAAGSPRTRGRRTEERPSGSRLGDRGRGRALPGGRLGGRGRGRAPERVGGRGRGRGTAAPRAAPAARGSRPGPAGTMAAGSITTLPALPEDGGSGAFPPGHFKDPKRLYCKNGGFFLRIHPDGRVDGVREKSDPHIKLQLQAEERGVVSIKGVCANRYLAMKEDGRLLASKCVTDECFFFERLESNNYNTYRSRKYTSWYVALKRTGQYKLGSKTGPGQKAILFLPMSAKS

As for `O=C1NC(=O)C2C1C=CC(C(O)c1ccc(I)cc1)N2Nc1ccc(Cl)cc1Cl` (stereo not given), the composite z-score came out at 0.99 with Albumin (Bos taurus); 0.387 in assay [2]; 0.127 in [3]; 0.404 in assay [4]; 1.61 in assay [5]; 0.943 in [6]. The composite z-score in the assay on Sam68 (KHDRBS1) is 1.22; in [7], -0.776; in [8], 1.09; in assay [9] it was 0.258; in [10], 1.03; in assay [11], 0.741. For the same compound, the composite z-score was 0.978 in [12]; 0.73 in [13]; -0.451 in [14]; -0.199 with Lefty1; 0.661 in [16]. For the same compound, the composite Z-score in [1] is -0.234 (inactive). For the same compound, the z-score in assay [15] is 0.535; in assay [17], -1.33 (inactive).
Turning to `COCCOC(=O)N1C(=O)[C@@]2(c3cc(C#CCCO)ccc31)[C@H](c1ccc(OCCO)cc1)N1[C@H](c3ccccc3)[C@H](c3ccccc3)OC(=O)[C@H]1[C@@H]2C(N)=O`, the composite z-score with Albumin (Bos taurus) is 0.482; in assay [2], -0.0117; in assay [3] it was -0.0567; in assay [4], 0.588; in [5], 1.93; in assay [6], -0.591. Besides, the composite z-score in the assay with Sam68 (KHDRBS1) is 1.29; in assay [7], 0.437; in assay [8], 1.17; in assay [9], 1.3; in assay [10], 1.2; in assay [11] it was 0.711. The composite z-score was 0.837 in assay [12]; 1.04 in assay [13]; 0.752 in assay [14]; 0.496 with Lefty1; 0.694 in [16]. Besides, in assay [1], the composite Z-score was 0.606 (inactive). Moreover, the z-score in assay [15] is -0.212; in assay [17], -1.77 (inactive).
With `CC(c1ccccc1)C(O)C1C=CC2C(=O)N(C)C(=O)C2N1NC(=O)OC(C)(C)C` (stereo not given), the composite z-score was 0.974 with Albumin (Bos taurus); 0.148 in assay [2]; -0.0159 in assay [3]; 0.695 in assay [4]; 2.53 in [5]; 0.857 in [6]. Besides, the composite z-score with Sam68 (KHDRBS1) was 1.3; in assay [7], -0.338; in assay [8], 1.12; in assay [9], 0.79; in assay [10], 1.21; in [11] it was 0.235. The composite z-score in assay [12] was 1.03; in [13], 0.696; in [14], 0.0621; in the assay on Lefty1, -0.271; in assay [16], 0.939. Further, the composite Z-score in [1] was 0.741 (inactive). Also, the results for the z-score in assay [15] and in assay [17] were -0.422 and -0.934 (inactive), respectively.
Turning to `COc1ccc(C(O)C2C=CC3C(=O)N(C)C(=O)C3N2NC(=O)OC(C)(C)C)c2ccccc12` (stereo not given), the composite z-score was found to be 1.02 in the assay with Albumin (Bos taurus); 0.424 in assay [2]; 0.0315 in assay [3]; 0.745 in assay [4]; 2.98 in assay [5]; 0.404 in assay [6]. Moreover, the composite z-score with Sam68 (KHDRBS1) is 1.3; in assay [7], -0.345; in assay [8] it was 1.11; in assay [9], 1.62; in assay [10], 1.28; in assay [11] it was 0.685. The composite z-score in assay [12] is 0.988; in assay [13] it was 0.832; in assay [14] it was -0.161; in the assay with Lefty1, -0.33; in [16], 1.31. The composite Z-score in [1] was -0.128 (inactive). Moreover, the results for the z-score in assay [15] and in assay [17] were -0.771 and -0.9 (inactive), respectively.
Take `CCOC(=O)C[C@H]1[C@H](OC(=O)c2cc3ccccc3oc2=O)[C@@H](NC(=O)CC(C)C)c2cc(OCCCO)ccc2N1C(=O)c1ccccc1`: the composite z-score was 0.793 in the assay with Albumin (Bos taurus); -0.0044 in assay [2]; -0.14 in assay [3]; 0.308 in assay [4]; 0.614 in [5]; 0.139 in assay [6]. Also, the composite z-score with Sam68 (KHDRBS1) stood at 1.21; in [7], 0.202; in [8], 0.298; in assay [9], 0.615; in assay [10], 0.926; in assay [11] it was 0.399. In addition, the composite z-score is 0.595 in assay [12]; 0.478 in [13]; 0.427 in [14]; 0.696 in the assay on Lefty1; 0.634 in assay [16]. Moreover, the composite Z-score in assay [1] is -0.081 (inactive). Also, the z-score in assay [15] was -0.399; in assay [17] it was -0.291 (inactive).
Consider `CC(C)[Si](C#CCCCC#N)(Oc1ccccc1Br)C(C)C`, for which the composite z-score in the assay with Albumin (Bos taurus) was 0.435; in assay [2] it was -0.0377; in assay [3] it was -0.092; in assay [4], 0.508; in assay [5] it was 0.51; in assay [6], 0.0245. For the same compound, the composite z-score was 0.993 in the assay on Sam68 (KHDRBS1); 0.299 in assay [7]; 0.912 in assay [8]; 0.259 in assay [9]; 0.725 in assay [10]; 0.3 in [11]. Also, the composite z-score came out at 0.709 in [12]; 0.269 in assay [13]; 0.223 in assay [14]; 0.55 in the assay with Lefty1; 0.327 in assay [16]. In addition, the composite Z-score in assay [1] is 0.147 (inactive). Further, the z-score in [15] is -0.0477; in assay [17], -0.277 (inactive).
